Experimental data taken from PubChem BioAssay (NCI).
Where “and” joins values, the source holds several entries; their conditions need not be identical. Identical values can stand only once. The panel holds about 83,000 compounds, 20% with a hit somewhere; the sample as a whole holds those more often.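 The endpoint reported here, percent growth, reads 100 for growth as untreated, 0 for no net growth and -100 for all cells dead.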 Calls of active or inactive are those of the source. How the source made its calls: active means growth percent below 10; inactive means the rest.

Assays:
Experiment in all cases: NCI-60 one-dose screen, 48 h (100 = growth as untreated, 0 = no growth, -100 = all killed)
SR leukemia = settings: 10 µM unless noted
RPMI-8226 leukemia = system: RPMI-8226 leukemia
OVCAR-8 ovarian = system: OVCAR-8 ovarian
OVCAR-5 ovarian = system: OVCAR-5 ovarian
OVCAR-4 ovarian = system: OVCAR-4 ovarian
SK-OV-3 ovarian = settings: 10 µM unless noted
IGROV1 ovarian = system: IGROV1 ovarian
OVCAR-3 ovarian = system: OVCAR-3 ovarian
HS 578T breast = system: HS 578T breast
NCI/ADR-RES ovarian = system: NCI/ADR-RES ovarian
T-47D breast = system: T-47D breast
BT-549 breast = system: BT-549 breast
MDA-MB-435 melanoma = system: MDA-MB-435 melanoma
SW-620 colon = system: SW-620 colon
MCF7 breast = system: MCF7 breast
HCT-116 colon = settings: 10 µM unless noted
HCC-2998 colon = system: HCC-2998 colon
KM12 colon = system: KM12 colon

Measured: growth

CCOC(=O)C1=C(C)NC(C)=C(C(=O)OCC)C1
inactive: SR leukemia 101% and 105% | RPMI-8226 leukemia; 10 µM unless noted 92.6% and 99.2% | OVCAR-8 ovarian; 10 µM unless noted 121% and 96.9% | OVCAR-5 ovarian; 10 µM unless noted 104% and 92.4% | OVCAR-4 ovarian; 10 µM unless noted 101% and 90.2% | SK-OV-3 ovarian 105% and 112% | IGROV1 ovarian; 10 µM unless noted 100% and 112% | OVCAR-3 ovarian; 10 µM unless noted 102% and 114% | HS 578T breast; 10 µM unless noted 101% and 94% | NCI/ADR-RES ovarian; 10 µM unless noted 114% and 105% | T-47D breast; 10 µM unless noted 90.1% and 116% | BT-549 breast; 10 µM unless noted 110% and 93.7% | MDA-MB-435 melanoma; 10 µM unless noted 95.4% and 97.6% | SW-620 colon; 10 µM unless noted 91.9% and 96.9% | MCF7 breast; 10 µM unless noted 102% and 115% | HCT-116 colon 140% and 87.3% | HCC-2998 colon; 10 µM unless noted 114% and 87.1% | KM12 colon; 10 µM unless noted 96.8% and 113%

OCCCc1ccccc1
inactive: SR leukemia 132% | RPMI-8226 leukemia; 10 µM unless noted 117% | OVCAR-8 ovarian; 10 µM unless noted 104% | OVCAR-5 ovarian; 10 µM unless noted 97% | OVCAR-4 ovarian; 10 µM unless noted 112% | SK-OV-3 ovarian 97.6% | IGROV1 ovarian; 10 µM unless noted 82.4% | OVCAR-3 ovarian; 10 µM unless noted 109% | HS 578T breast; 10 µM unless noted 106% | NCI/ADR-RES ovarian; 10 µM unless noted 108% | T-47D breast; 10 µM unless noted 112% | BT-549 breast; 10 µM unless noted 101% | MDA-MB-435 melanoma; 10 µM unless noted 108% | SW-620 colon; 10 µM unless noted 107% | MCF7 breast; 10 µM unless noted 101% | HCT-116 colon 99.5% | HCC-2998 colon; 10 µM unless noted 108% | KM12 colon; 10 µM unless noted 109%

Cn1c(N)c(N=O)c(=O)n(C)c1=O
inactive: SR leukemia 92.4% and 91.7% | RPMI-8226 leukemia; 10 µM unless noted 104% and 116% | OVCAR-8 ovarian; 10 µM unless noted 96.8% and 104% | OVCAR-5 ovarian; 10 µM unless noted 111% and 104% | OVCAR-4 ovarian; 10 µM unless noted 111% and 103% | SK-OV-3 ovarian 111% and 118% | IGROV1 ovarian; 10 µM unless noted 105% | OVCAR-3 ovarian; 10 µM unless noted 109% and 90.7% | HS 578T breast; 10 µM unless noted 112% and 94.4% | NCI/ADR-RES ovarian; 10 µM unless noted 97.6% | T-47D breast; 10 µM unless noted 105% and 99.8% | BT-549 breast; 10 µM unless noted 111% and 96.8% | MDA-MB-435 melanoma; 10 µM unless noted 109% and 102% | SW-620 colon; 10 µM unless noted 106% and 101% | MCF7 breast; 10 µM unless noted 98.1% and 99.5% | HCT-116 colon 102% and 90.8% | HCC-2998 colon; 10 µM unless noted 106% | KM12 colon; 10 µM unless noted 106% and 94.8%

COc1ccc(CCN=Cc2ccc(Cl)cc2)cc1OC
inactive: SR leukemia 98.5% | RPMI-8226 leukemia; 10 µM unless noted 108% | OVCAR-8 ovarian; 10 µM unless noted 104% | OVCAR-5 ovarian; 10 µM unless noted 119% | OVCAR-4 ovarian; 10 µM unless noted 110% | SK-OV-3 ovarian 112% | IGROV1 ovarian; 10 µM unless noted 105% | OVCAR-3 ovarian; 10 µM unless noted 115% | HS 578T breast; 10 µM unless noted 106% | NCI/ADR-RES ovarian; 10 µM unless noted 106% | T-47D breast; 10 µM unless noted 97% | BT-549 breast; 10 µM unless noted 107% | MDA-MB-435 melanoma; 10 µM unless noted 113% | SW-620 colon; 10 µM unless noted 102% | MCF7 breast; 10 µM unless noted 96.1% | HCT-116 colon 104% | HCC-2998 colon; 10 µM unless noted 105% | KM12 colon; 10 µM unless noted 102%

N#CC(=S)Nc1ccc(Cl)c(Cl)c1
inactive: RPMI-8226 leukemia; 10 µM unless noted 19.7% | OVCAR-8 ovarian; 10 µM unless noted 10.1% | OVCAR-5 ovarian; 10 µM unless noted 11% | OVCAR-4 ovarian; 10 µM unless noted 22.6% | IGROV1 ovarian; 10 µM unless noted 19.5% | T-47D breast; 10 µM unless noted 13.2% | SW-620 colon; 10 µM unless noted 19.6% | HCC-2998 colon; 10 µM unless noted 20.2%
active: SR leukemia 9.44% | SK-OV-3 ovarian 7.19% | OVCAR-3 ovarian; 10 µM unless noted 7.39% | HS 578T breast; 10 µM unless noted -7.34% | NCI/ADR-RES ovarian; 10 µM unless noted 7.44% | BT-549 breast; 10 µM unless noted -4.25% | MDA-MB-435 melanoma; 10 µM unless noted 6.5% | MCF7 breast; 10 µM 5.23% | MCF7 breast; 100 µM -23.4% and -100% | HCT-116 colon 4.91% | KM12 colon; 10 µM unless noted 2.62%

c1ccc2c[n+](Cc3ccc4ccccc4n3)ccc2c1
inactive: SR leukemia 98.1% | RPMI-8226 leukemia; 10 µM unless noted 57.2% | OVCAR-8 ovarian; 10 µM unless noted 69% | OVCAR-5 ovarian; 10 µM unless noted 105% | OVCAR-4 ovarian; 10 µM unless noted 67.1% | SK-OV-3 ovarian 88.5% | IGROV1 ovarian; 10 µM unless noted 80.5% | OVCAR-3 ovarian; 10 µM unless noted 62.1% | HS 578T breast; 10 µM unless noted 86.2% | NCI/ADR-RES ovarian; 10 µM unless noted 102% | T-47D breast; 10 µM unless noted 62.6% | BT-549 breast; 10 µM unless noted 47.2% | MDA-MB-435 melanoma; 10 µM unless noted 90.3% | SW-620 colon; 10 µM unless noted 87.5% | MCF7 breast; 10 µM unless noted 72.2% | HCT-116 colon 59.3% | HCC-2998 colon; 10 µM unless noted 71.7% | KM12 colon; 10 µM unless noted 76.1%

O=c1ccn2c(n1)OC1CC2OC1COC(c1ccccc1)(c1ccccc1)c1ccccc1 (stereo not given)
inactive: SR leukemia 46.1% [100 µM] | RPMI-8226 leukemia; 10 µM 106% | RPMI-8226 leukemia; 100 µM 58.2% | OVCAR-8 ovarian; 10 µM 98.7% | OVCAR-8 ovarian; 100 µM 84.6% | OVCAR-5 ovarian; 10 µM 102% | OVCAR-5 ovarian; 100 µM 101% | OVCAR-4 ovarian; 10 µM 110% | OVCAR-4 ovarian; 100 µM 84.7% | IGROV1 ovarian; 10 µM 115% | IGROV1 ovarian; 100 µM 85.4% | OVCAR-3 ovarian; 10 µM 126% | OVCAR-3 ovarian; 100 µM 102% | HS 578T breast; 10 µM 121% | HS 578T breast; 100 µM 95.1% | NCI/ADR-RES ovarian; 10 µM 112% | NCI/ADR-RES ovarian; 100 µM 103% | T-47D breast; 10 µM 109% | T-47D breast; 100 µM 102% | BT-549 breast; 10 µM 123% | BT-549 breast; 100 µM 88.4% | MDA-MB-435 melanoma; 10 µM 103% | SW-620 colon; 10 µM 108% | SW-620 colon; 100 µM 90.4% | MCF7 breast; 10 µM 95.4% | MCF7 breast; 100 µM 46.7% | HCC-2998 colon; 10 µM 106% | HCC-2998 colon; 100 µM 100% | KM12 colon; 10 µM 117% | KM12 colon; 100 µM 96.3%
active: MDA-MB-435 melanoma; 100 µM -4.08%
